Hits are enriched below; roughly 1.9% of the tested compounds scored in any of these assays.
GRK2 aptamer HTS: compounds blocking aptamer binding on GRK2 – biochemical, human GRK2, bead flow cytometry, HTS, primary screen. Beta-adrenergic receptor kinase 1 (Homo sapiens), P25098. 330,000 tested, 0.59% active. inhibition of aptamer binding, % at 10 µM. FAM-aptamer displacement from GRK2;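 active means inhibition of aptamer binding above 40%, roughly 3 SD of noise, on plates passing a quality check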;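 further: median bead fluorescence of bound FAM aptamer so fluorescent compounds give negative values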
Target sequence (P25098 whole entry, looked up): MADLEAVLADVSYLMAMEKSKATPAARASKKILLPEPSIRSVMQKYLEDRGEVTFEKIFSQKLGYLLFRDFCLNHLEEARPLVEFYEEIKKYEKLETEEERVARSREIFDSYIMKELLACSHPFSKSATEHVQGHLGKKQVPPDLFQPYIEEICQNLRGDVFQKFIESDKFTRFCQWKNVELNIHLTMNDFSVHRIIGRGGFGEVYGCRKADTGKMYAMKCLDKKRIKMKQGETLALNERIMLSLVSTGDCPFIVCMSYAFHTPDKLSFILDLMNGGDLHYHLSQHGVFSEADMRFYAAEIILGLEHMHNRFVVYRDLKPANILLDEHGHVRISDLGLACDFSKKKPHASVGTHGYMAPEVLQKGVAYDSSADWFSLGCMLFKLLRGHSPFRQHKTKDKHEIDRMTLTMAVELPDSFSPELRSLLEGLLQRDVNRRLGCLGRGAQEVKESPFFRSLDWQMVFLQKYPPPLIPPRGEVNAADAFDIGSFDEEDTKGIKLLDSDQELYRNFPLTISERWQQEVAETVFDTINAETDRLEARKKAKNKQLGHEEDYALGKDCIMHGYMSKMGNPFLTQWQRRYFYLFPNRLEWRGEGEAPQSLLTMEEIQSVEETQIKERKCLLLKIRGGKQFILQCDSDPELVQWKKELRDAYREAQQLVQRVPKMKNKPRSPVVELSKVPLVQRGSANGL
PERK inhibitor: block of dimerizer-induced PERK translation repression, primary screen, PERK inhibitor project, CHO PERK-DD cells, SEAP luminescence, HTS; Eukaryotic translation initiation factor 2-alpha kinase 3 (Homo sapiens), Q9NZJ5; CHO PERK-DD fusion, SEAP luminescence translation reporter; inhibition, % at 5.6 µM; 220,000 tested, 0.17% active;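 active means inhibition above the mean inhibition of all tested compounds plus 3 SD, set separately per screening campaign, cut at about 2.9% in these data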;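 further: PERK kinase domain activated by AP20187 dimerizer at 100 nM; 0% = DMSO with dimerizer and 100% = rapamycin at 8.4 µM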
PABP polyA inh: PABP poly(A) RNA binding inhibitors, primary screen, biochemical, fluorescence polarization, uHTS. Polyadenylate-binding protein 1 (Homo sapiens), P11940. inhibition, % at 35 µM. 290,000 tested, 1% active. AID 2014, 2009;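 further: calls also rest on retests at 20 µM and on dose response follow-up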
PABP1 MLLE inh: inhibitors of PABP1 MLLE–PAM2 peptide binding, primary screen, biochemical, fluorescence polarization, FITC-PAM2, GST-MLLE. Polyadenylate-binding protein 1 (Homo sapiens), P11940. inhibition, % at 20 µM. 360,000 tested, 0.36% active. AID 588489, 2011; in the data active means inhibition above about 35%, passing the limit was not always enough;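 further: plate controls were DMSO wells with GST-MLLE for no effect and wells lacking GST-MLLE protein for full effect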
eIF4H FP inh: human eIF4H binding inhibitors, primary screen, translation initiation inhibitor project, biochemical, uHTS, fluorescence polarization; Eukaryotic translation initiation factor 4H (Homo sapiens), Q15056; eIF4H fluorescence polarization binding assay; inhibition, % at 35 µM; 290,000 tested, 0.94% active;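 further: calls also rest on retests at 20 µM and on dose response follow-up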
* = called active by the depositor; ? = inconclusive; . = no result shown; + = active, no number; ! = repeats disagree. Unless noted, how the calls were made is not given here.

SMILES | GRK2 aptamer HTS | PERK inhibitor | PABP polyA inh | PABP1 MLLE inh | eIF4H FP inh
O=C(Cn1cnnn1)Nc1cccc(S(=O)(=O)N2CCCCC2)c1 | 2.0 | 0.1 | 72.1 | -2.8 | 19.3*
COc1cccc(C(=O)Nc2ccc(C3CC3(Cl)Cl)cc2)c1 (stereo not drawn) | 1.0 | 0.1 | 67.1 | -5.1 | +
CC(Cc1n[nH]c(=S)n1N)c1ccccc1 (stereo not drawn) | 2.0 | . | -5.0 | -17.0 | -3.1
CC(=O)Nc1ccc(SC[C@H](Cc2ccccc2)N2CC[C@@H](O)CCC2=O)cc1 | 0.0 | . | . | 40.6* | .
Cc1cc(C=O)c(C)n1-c1ccc(N2CCOCC2)c([N+](=O)[O-])c1 | 0.0 | 1.7 | 69.6* | 20.9 | 82.1*
CC1=C(C#N)C(=O)NC(=O)/C1=C/c1ccc(-c2ccc(S(N)(=O)=O)cc2)o1 | 4.0 | 0.7 | -1.9 | -3.3 | ?
CCCCCNC(=O)c1[nH]c(C(F)(F)F)nc1-c1ccccc1 | . | . | . | 9.8 | .
Cc1cc2cc(CNC(=O)c3ccco3)ccc2n1C | 2.0 | . | 33.2* | 37.2 | 53.4*
O=C1N/C(=C/c2ccc(N3CCOCC3)o2)C(=O)N1c1ccccc1 | 0.0 | 0.7 | 0.8 | -75.1 | 9.4
O=C(O)C1CCCCC1C(=O)Nc1nc(-c2ccc(Cl)s2)cs1 (stereo not drawn) | 4.0 | 0.7 | + | 25.5 | 76.5*
C=CCOC(=O)c1cc(-c2ccc(/C=C3\C(=O)NC(=O)C(C#N)=C3C)o2)ccc1Cl | . | 0.7 | 51.1* | -12.6 | 70.8*
Clc1ccc(OCc2nc(-c3ccncc3)no2)cc1 | 0.0 | 0.9 | 2.1 | -6.9 | -14.6
O=C(Nc1nnc(-c2ccc(F)cc2)o1)C1CCCN1S(=O)(=O)c1cccs1 (stereo not drawn) | 0.0 | . | . | -1.1 | .
N#C/C(=C\c1ccc(OC(=O)c2ccc(Br)s2)cc1)c1nc2ccccc2[nH]1 | 0.0 | 0.9 | 3.8 | 4.1 | 27.2
CCN(CC)c1cccc(OCC(=O)N(C)CCC#N)c1 | 3.0 | -1.0 | 56.6* | -34.0 | 60.4*
Oc1ccc(C=Nc2ccc(N3CCOCC3)cc2)c(O)c1 | 6.0 | -0.6 | 3.1 | -34.8 | -1.8
Cc1ccc(CNC(=O)C2CN(S(C)(=O)=O)c3cc(Cl)ccc3O2)cc1 (stereo not drawn) | 1.0 | 0.7 | 9.0 | -6.8 | -12.7
N#C/C(=C\c1cccc([N+](=O)[O-])c1)c1nnc2n1CCCCC2 | 100.0* | -0.4 | 9.0 | 1.0 | 0.3
Cc1cccc2c1N(CCCOc1ccccc1)C(=O)C2=O | 1.0 | -0.7 | -3.1 | 5.2 | -7.3
Oc1c(C(c2ccco2)N2CCOCC2)sc2ncnn12 (stereo not drawn) | 3.0 | 1.2 | 123.7* | 8.5 | 129.9
CCc1c(C)sc(NC(=O)CC#N)c1C#N | 0.0 | 0.1 | 86.7* | -15.8 | 73.9*
Cc1ccc(-n2nnnc2SCC(=O)NC(=O)Nc2ccc3c(c2)OCCO3)cc1 | 1.0 | 1.7 | -2.6 | -62.9 | -1.8
O=C(Cn1c(=O)n(Cc2ccco2)c(=O)c2c3c(sc21)CCCCC3)c1ccccc1 | 0.0 | 0.3 | 36.0* | -15.6 | 74.2*
Cc1ccc(OCC(=O)Sc2ccc(C)cc2)cc1 | 0.0 | -0.2 | -7.0 | 25.4 | -0.8
Cc1ccccc1C(=O)N1CCC(C(=O)NN2C(=O)NC3(CCCCC3)C2=O)CC1 | 0.0 | . | . | -2.4 | .
SMILES | GRK2 aptamer HTS | PERK inhibitor | PABP polyA inh | PABP1 MLLE inh | eIF4H FP inh
Oc1c(N=Nc2nn[nH]n2)ccc2ccccc12 | . | . | . | 46.9* | .
Cc1cc(/C([O-])=C(/C(=S)Nc2ccc(F)cc2)[n+]2ccccc2)c(C)n1-c1ccc(F)cc1 | 2.0 | 1.1 | 32.5 | -23.2 | 66.7*
CCCC(=O)Nc1nc2ccc(C(=O)OCC)cc2s1 | 0.0 | -0.1 | 18.7 | -2.7 | -2.3
Cc1cccc(CN2CCC(Oc3ccc(C(=O)N4CCCCC4)cc3)CC2)c1 | 1.0 | . | 9.6 | 4.0 | 4.1
Cc1ccc(N=Cc2cccc(O)c2O)c(C)c1 | 2.0 | 1.0 | 30.8* | 5.0 | 99.2*
Cc1sc2ncnc(Nc3ccc(N4CCOCC4)cc3)c2c1-c1ccccc1 | 0.0 | -0.6 | 119.8* | -22.4 | ?
O=C(O)/C=C/C(=O)N1CCN(S(=O)(=O)c2cc(C(F)(F)F)ccc2Cl)CC1 | 1.0 | 0.2 | 69.0* | -0.9 | 2.1*
Cc1ccc2nc(-c3ccccn3)c(N)n2c1 | . | . | . | 9.7 | .
CC[N+]1(CC(O)COC2CC(C)CC(C)(C)C2)CCOCC1 (stereo not drawn) | 0.0 | 1.2 | 62.2* | -114.3 | -1.7
O=C1CC(=O)c2c1cccc2[N+](=O)[O-] | . | -0.2 | 53.2* | . | 65.1*
CCN(CC)c1ccc(C2Nc3cccc4cccc(c34)N2)c(O)c1 | 4.0 | 1.7 | 2.8 | 6.5 | 10.4
O=C(O)c1ccc(Nc2cc(Cl)c3nonc3c2[N+](=O)[O-])cc1 | 2.0 | -0.4 | 0.3 | 38.6* | 0.7
Cc1ccc(NC2=CC(=O)CC(C)(C)C2)c(N)c1 | 0.0 | 0.6 | 78.7* | 5.9 | 82.5*
OCCC1CCCCN1CC(O)COCc1ccc(Cl)cc1 (stereo not drawn) | 0.0 | . | 0.1 | 0.4 | 8.7
Cc1cc(C)cc(NC(=O)COC(=O)c2cc(=O)[nH]c(=O)[nH]2)c1 | 0.0 | -0.1 | -2.1 | 9.3 | -5.7
Cc1cc(=O)c2cc3nc(-c4cccnc4)oc3c(Br)c2o1 | 21.0 | 0.9 | 78.3* | . | 97.0*
Cn1cc(CNCc2ccccc2OCC(O)CN2CCc3ccccc3C2)cn1 (stereo not drawn) | 0.0 | 0.9 | 22.1 | 10.8 | 3.1
Cc1cccc(NC2(C(F)(F)F)N=C3SCCN3C2=O)n1 (stereo not drawn) | 2.0 | 1.5 | 0.7 | 39.6* | -4.7
CCCCOC(=O)c1cc(=O)[nH]c(=O)[nH]1 | 0.0 | 1.8 | 60.7* | -5.0 | -4.3
CCCOC(=O)c1cc(-c2ccc(C=O)o2)ccc1Cl | 0.0 | 0.5 | -8.6 | -9.9 | -7.7
O=c1c2c3c(sc2n(CCN2CCCC2)c(=O)n1Cc1ccco1)CCCCC3 | 0.0 | -0.4 | -8.7 | 1.4 | -5.7
COc1ccccc1C(=O)NC(CCSC)C(=O)NC1CCCCCC1 (stereo not drawn) | 1.0 | -0.3 | + | -13.1 | 91.6
CC1CCCC(NC(=O)C2COc3ccccc3O2)C1C (stereo not drawn) | 0.0 | . | . | 9.2 | .
CCC(C)(C)NC(=O)C(c1cccc(OC)c1)N(C(=O)CNC(=O)c1cccs1)c1cccnc1 (stereo not drawn) | 1.0 | . | 0.1 | -10.8 | -6.0
